In the library only some 27% were active in any assay of this set; here they are far more common.
CYP2C19 inh: blocks human cytochrome P450 2C19; CYP2C19 Supersomes, luciferin-H EGE luminescence, 30 min; inhibition, % at 5 µM; P33261; 96,000 compounds, 21% hits;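 active = CYP2C19 inhibition above a set limit at 5 µM in the primary screen, cut at about 50% in these data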
CYP2C19 act: activators of human cytochrome P450 2C19; activation factor at 5 µM; recombinant CYP2C19, luciferin-H EGE luminescence; hits give high values; 0 = fully inhibited enzyme, 1 = untreated enzyme; 96,000 tested, under 10 active; P33261;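 active = activation factor of at least 2 at 5 µM in the primary screen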
CYP2C9 activ: CYP2C9 (human) activation; AID 1024; recombinant CYP2C9, luciferin-H conversion, luminescence; hits give high values; factor 1 = untreated enzyme, 0 = blocked; activation factor at 5 µM; 96,000 compounds, 1.4% hits; P11712;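 active = activation factor of 2 or more for CYP2C9 at a 5 µM dose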
Target sequence (P11712 whole entry, looked up): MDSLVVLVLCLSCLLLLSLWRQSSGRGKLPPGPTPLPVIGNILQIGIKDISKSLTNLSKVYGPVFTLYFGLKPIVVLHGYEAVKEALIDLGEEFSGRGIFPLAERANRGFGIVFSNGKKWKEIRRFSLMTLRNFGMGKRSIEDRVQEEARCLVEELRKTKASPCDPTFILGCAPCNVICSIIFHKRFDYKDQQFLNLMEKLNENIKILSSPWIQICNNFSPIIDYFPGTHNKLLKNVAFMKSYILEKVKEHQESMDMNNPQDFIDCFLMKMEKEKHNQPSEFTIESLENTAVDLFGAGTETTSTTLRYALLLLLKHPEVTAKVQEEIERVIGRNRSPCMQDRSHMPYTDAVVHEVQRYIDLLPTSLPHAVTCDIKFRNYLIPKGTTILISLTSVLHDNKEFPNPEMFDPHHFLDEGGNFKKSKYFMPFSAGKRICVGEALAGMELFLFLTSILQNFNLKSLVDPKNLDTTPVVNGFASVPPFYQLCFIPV
EphB4 ephrin blk: antagonists of human EphB4-ephrin-B2 interaction; EphB4 LBD / TNYL-RAW-Alexa532 peptide, fluorescence polarization; 97,000 compounds, 0.15% hits; inhibition, % at 7 µM; P54760;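 active = inhibition above the screen-wide mean inhibition plus 3 SD, cut at about 15% in these data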
CYP2C9 inhib: human CYP2C9 inhibition; P11712; CYP2C9 Supersomes, luciferin-H conversion, luminescence; inhibition, % at 5 µM; 96,000 compounds, 20% hits;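 active = blocking of liver enzyme CYP2C9 beyond about 50% at 5 µM, limit read from the data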
Hits are given with their value; . = inactive; / = no result shown.

SMILES	CYP2C19 inh	CYP2C19 act	CYP2C9 activ	EphB4 ephrin blk	CYP2C9 inhib
CC(Nc1cccc2ccccc12)C(=O)N/N=C/c1ccccn1 (stereo unspecified)	86.0	.	.	.	.
O=C(CN1C(=O)NC2(CCCCCCC2)C1=O)N1CCc2ccccc2C1	.	.	.	.	.
COC(=O)C1=C(C)N(c2ccc(C)cc2)/C(=C/c2cccs2)C1=O	.	.	.	.	.
CCOC(=O)N1CCN(S(=O)(=O)c2ccc(OCC)c3ccccc23)CC1	.	.	.	.	.
Cc1cc(N2CCN(C(=O)c3ccco3)CC2)nc(-c2ccccc2)n1	73.6	.	.	/	55.2
CC(=O)Nc1nc2n(n1)C(c1ccc(Cl)cc1)C=C(C)N2 (stereo unspecified)	.	.	.	.	.
COc1ccccc1N1CCN(C(=O)c2c(-c3ccccc3Cl)noc2C)CC1	94	.	.	.	65
Cc1nn(-c2ccc(Cl)cc2)c2[nH]c(=O)c(CNCc3ccc4c(c3)OCO4)cc12	65	.	.	.	56
Cc1nn2cc(-c3ccc(N)cc3)nc2s1	.	.	.	.	.
COc1ccccc1NS(=O)(=O)c1ccc(C)c(C(N)=O)c1	88	.	.	.	.
CCOC(=O)Nc1ccc(S(=O)(=O)NCc2ccccc2)cc1	.	.	.	.	.
Cc1cc(C)cc(N(CC(=O)N2CCC(C)CC2)S(=O)(=O)c2ccccc2)c1	.	.	.	.	.
COc1ccc(-c2nnc(SCC#CCO)o2)cc1OC	.	.	.	.	.
CN1CCN(CC#CCn2c3ccccc3c3ccccc32)CC1	59	.	.	.	.
COCCn1nnnc1C(c1cc2ccc(C)cc2[nH]c1=O)N(Cc1ccco1)Cc1cccs1 (stereo unspecified)	.	.	.	.	70
O=C(CN1CCOCCOCCN(CC(=O)Nc2ccccc2)CCOCC1)Nc1ccccc1	.	.	.	.	.
CCOC(=O)Cn1nc(-c2ccccc2)ccc1=O	.	.	.	.	.
CCOC(=O)c1ccc(N2C(=O)C(C)=C(C)C2=O)cc1	.	.	.	.	.
COc1ccccc1OCC(=O)NCC1CCCCC1	95	.	.	.	.
COCC(=O)N(Cc1nc2ccccc2c(=O)[nH]1)Cc1cccs1	.	.	.	.	52
COCCNC(=O)CN(c1cc(C(F)(F)F)ccc1Cl)S(C)(=O)=O	58.4	.	.	.	.
CCOC(=O)Cn1nc(C)n(-c2ccccc2)c1=O	.	.	.	.	.
Cc1cccnc1NC(=S)NC(=O)c1cncc(Br)c1	.	.	.	.	.
Nc1nonc1-n1nnc(C(=O)c2ccccc2)c1-c1ccccc1	98.1	.	.	.	90.9
CCn1c(SC(C)C(=O)OC)nnc1-c1c[nH]c2ccccc12 (stereo unspecified)	66	.	.	.	.
SMILES	CYP2C19 inh	CYP2C19 act	CYP2C9 activ	EphB4 ephrin blk	CYP2C9 inhib
CCOC(=O)C(C)Sc1ncc(OC)c(Sc2ccc(Cl)cc2)n1 (stereo unspecified)	.	.	.	.	83
O=C(Cn1nnc(-c2ccccc2Cl)n1)N1CCN(S(=O)(=O)c2ccc(Cl)cc2)CC1	.	.	.	.	.
CCOC(=O)N1CCN(Cc2cc(=O)oc3ccc(Cl)cc23)CC1	73	.	.	.	56
CN(c1ccc(OCC(=O)Nc2ccc3[nH]c(=O)[nH]c3c2)cc1)S(=O)(=O)c1ccc(Cl)cc1	.	.	.	.	62
COc1ccccc1NC(=O)/C(C#N)=C/C=C/c1ccco1	.	.	3	.	.
CCOC(=O)CCSc1nc(C)cc(C(F)(F)F)c1C#N	60.9	.	.	.	.
CC(=O)Nc1ccccc1-c1nn[nH]n1	.	.	.	.	.
CCn1c(=O)cc(SCC(=O)N2CCN(c3ccccn3)CC2)c2ccccc21	72	.	.	/	51
O=C1c2ccsc2SCCN1Cc1ccc(Cl)cc1Cl	53	.	.	.	.
CCCCNC(=O)C1CC(=O)N(C2CCCCC2)C1 (stereo unspecified)	.	.	.	.	.
Cc1ccc(-c2nc(CS(=O)(=O)CC(=O)N3CCCCCC3)c(C)o2)cc1	56	.	.	/	75
COc1ccc(Cl)cc1NC(=O)NCCCl	.	.	.	.	.
O=C(Nc1ccc(Cl)cc1)c1ccc(-n2cccn2)c([N+](=O)[O-])c1	.	.	.	.	.
CCOc1cc(C)ccc1OCc1nnc(SCC(=O)c2cccc([N+](=O)[O-])c2)n1C	.	.	.	.	.
Cc1ccc(S(=O)(=O)c2cccc(S(=O)(=O)N3CCCC3)c2)cc1S(=O)(=O)N1CCCC1	51.7	.	.	/	.
O=C1C2CCCN2C(c2cccc(F)c2)N1c1cccc(Cl)c1 (stereo unspecified)	.	.	.	.	.
O=S(=O)(NCCc1ccc2c(c1)OCCO2)c1cccs1	.	.	.	.	.
COC(=O)c1sc(S(=O)(=O)NCc2cccs2)c(C(=O)OC)c1C	88.6	.	.	.	82.2
O=C1NCCN1C(=O)c1ccco1	.	.	.	.	.
Cc1ccc(C(=O)OCC(=O)Nc2ccccc2N2CCOCC2)cc1	/	/	/	.	/
COC(=O)CSc1nc2c(c(=O)n(C)c(=O)n2C)n1CCCc1ccccc1	67	.	.	/	85
CC(C(=O)NC1CCCC1)N(Cc1ccc2c(c1)OCO2)C(=O)c1snc(C(N)=O)c1N (stereo unspecified)	99.4	.	.	.	81.8
Cc1sc(NC(=O)c2ccco2)c(C(c2cccnc2)N2CCCC2)c1C (stereo unspecified)	.	.	.	.	53
CC(C)Sc1nc2c(cnn2-c2ccccc2)c(=O)[nH]1	.	.	.	/	.
CC1CC(C)CN(c2oc(-c3ccco3)nc2C#N)C1 (stereo unspecified)	/	/	/	.	/
O=C(c1cccs1)N1CCN(S(=O)(=O)N2CCOCC2)CC1	58.5	.	.	.	.
CNC(=O)C1CC(=O)N(Cc2ccc3c(c2)OCO3)C(=Nc2ccc(OC)cc2)S1 (stereo unspecified)	56.1	.	.	.	.

Compound activity as filed in PubChem.
